The list is not random: actives were taken first. Their share in the collection is about 7.6%.
Cy5 interf NS3h – Cy5 fluorescence quenchers or enhancers, artefact control for HCV NS3 helicase inhibitor project, biochemical, ChemBridge library, Cy5 readout | Cy5-dT15 DNA with NS3h, fluorescence interference; actives lie on both sides; signal over control mean, under 1 quenches | fluorescence interference ratio at 100 µM | 16,000 compounds, 6% hits;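 active means compound fluorescence over control fluorescence at most 0.8, a quencher, or at least a set upper limit, an enhancer; inactive means ratio between 0.8 and the set upper limit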
NS3h inh CB – HCV NS3 helicase inhibitors, primary screen, biochemical, fluorescence polarization, ChemBridge library; Hepatitis C virus NS3 helicase; NS3h Cy5-dT15 DNA binding; 16,000 compounds, 1.6% hits; inhibition, % at 100 µM;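 active means inhibition above the average over every tested compound plus 3 SD, cut at about 40% in these data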
* marks the source's active call; other numbers are inactive results.

SMILES | Cy5 interf NS3h | NS3h inh CB
CCN1C(=O)/C(=C/c2cccc(OC(=O)c3ccccc3I)c2)SC1=S | 0.741* | 15.2
COc1ccccc1C=C1C(=O)NC(=S)N(c2ccccc2F)C1=O | 0.988 | 8.5
CC1=NN(C(=O)c2ccc(Cl)cc2)C(O)(c2cccnc2)C1 (configuration not stated) | 0.964 | -3.5
CN(C1=NC(=O)/C(=C\c2ccc(Cl)cc2)S1)c1ccc(O)cc1 | 0.984 | 8.2
COc1ccc(NC(=O)/C=C/c2ccccc2Cl)c([N+](=O)[O-])c1 | 1.04 | 7.8
COc1ccc(C2CC(C(F)(F)F)n3nc(C(=O)O)cc3N2)cc1OC (configuration not stated) | 0.646* | -0.6
Cc1ccc(CNC(=O)CN(c2cccc(Cl)c2)S(=O)(=O)c2ccccc2)cc1 | 1.01 | 18.9
CCOc1ccc(NC(=O)CSc2nnc(-c3ccc(OC)cc3)o2)cc1 | 0.736* | 19.5
O=C(CSc1nc2ccc([N+](=O)[O-])cc2[nH]1)Nc1ccc2c(c1)OCO2 | 0.605* | 12.4
COC(=O)COc1cc(Br)c(/C=C2\C(=O)NC(=O)N(c3cc(C)cc(C)c3)C2=O)cc1OC | 1.02 | 12.0
COc1ccc(C(=O)OCCCN2C(=O)c3ccccc3C2=O)cc1 | 0.616* | 8.7
CC(=O)c1ccc(N2CCC(C)CC2)c(F)c1 | 1.04 | 9.9
Cc1ccccc1/C=C1\SC(=S)N(C(C(=O)O)C(C)C)C1=O (configuration not stated) | 1.02 | 7.7
COc1cc(OC)c(C=C2C(=O)N(C)C(=O)N(C)C2=O)cc1Br | 1.03 | 18.5
COc1ccc(C2CC(C(F)(F)F)n3ncc(C(=O)N(C)Cc4ccccc4)c3N2)cc1OC (configuration not stated) | 0.598* | 27.6
Cc1cccc(C(=O)Nc2ccc(C(=O)/C=C/c3ccncc3)cc2)c1 | 0.738* | -4.9
C=CCn1c(-c2ccccc2)c(NC(=O)c2ccco2)sc1=Nc1ccc(Br)cc1 | 0.956 | 10.9
Cc1ccc(C)c(N2C(=O)C3C4C=CC(C5CC45)C3C2=O)c1 (configuration not stated) | 0.991 | 1.8
Cc1ccccc1OCCOc1ccc(/C=c2\sc3nc4ccccc4n3c2=O)cc1 | 1.11 | 12.9
O=C1c2ccccc2NC(c2ccc(Cl)c(Cl)c2)N1Cc1ccccc1 (configuration not stated) | 0.932 | 12.4
Cc1cc(C(=O)Nc2ccc(N(C)C)cc2)ccc1[N+](=O)[O-] | 0.241* | 20.0
Cc1ccsc1/C=C1\SC(=S)N(C(C)C)C1=O | 0.987 | 4.8
O=C(CSCC(=O)Nc1ccccc1)NCc1ccccc1 | 1.13 | 6.9
COc1ccccc1CNC(=O)c1ccc(CN(c2ccccc2)S(C)(=O)=O)cc1 | 0.966 | 6.7
CC1=NN(C(=O)c2cccnc2)C(C)(O)C1(C)C (configuration not stated) | 0.647* | -2.5
SMILES | Cy5 interf NS3h | NS3h inh CB
CC(C(=O)O)N1C(=O)/C(=C/c2ccccc2)SC1=S (configuration not stated) | 1.25* | 2.5
CC(C)COc1ccc(/C=C2\SC(=S)NC2=O)cc1 | 0.891 | 34.4
Cc1cc(=O)n2[nH]c(-c3cccs3)cc2n1 | 1.07 | 1.2
O=C(NC(NC(=S)Nc1ccc(-c2ccccc2)cc1)C(Cl)(Cl)Cl)c1ccccc1Cl (configuration not stated) | 0.956 | 9.6
Cc1cc(Nc2cccc(O)c2)n2ncnc2n1 | 0.692* | 8.7
O=C(c1cc2n(n1)C(C(F)(F)F)CC(c1ccc(Cl)cc1)N2)N1CCN(c2ccccc2)CC1 (configuration not stated) | 0.926 | 24.2
O=C(Nc1ccccc1C(=O)Nc1ccccn1)c1ccc([N+](=O)[O-])cc1 | 0.746* | -45.0
Cc1ccc(C(=O)N2CCN(c3ccc([N+](=O)[O-])cc3Cl)CC2C)o1 (configuration not stated) | 1.15 | 9.1
CC1C(c2ccccc2)NC(c2ccccc2)C(C)C1O (configuration not stated) | 1.03 | -3.7
COCCCNC(=O)CN(c1ccc(Cl)cc1)S(=O)(=O)c1ccccc1 | 0.994 | -1.6
Cc1cccc(NC(=O)CSc2nsc(SCC(=O)Nc3cccc(C)c3)n2)c1 | 0.937 | 2.3
Cc1ccc(C(=O)Nc2cc(Cl)ccc2C)cc1C | 1.05 | 7.1
CC(C)CCNC(=O)C(=O)NCc1ccc(Cl)cc1 | 1.08 | 9.0
O=C1c2ccccc2C(=O)N1/N=C\c1c(O)ccc2ccccc12 | 0.623* | 8.7
O=C(CSc1nc2ccccc2[nH]1)Nc1ccc(F)c([N+](=O)[O-])c1 | 0.846 | 16.1
O=c1c2c(nc3cc(-c4cccc(Cl)c4)[nH]n13)CCS2 | 0.724* | -50.7
COc1cccc(NC(=O)COc2ccc(C)cc2C)c1 | 0.785* | 13.2
CCCC(=O)NS(=O)(=O)c1ccc(NS(=O)(=O)c2ccc(C)cc2)cc1 | 0.997 | -0.7
O=C1NC(=S)N(c2ccc(F)cc2)C(=O)C1=Cc1ccc([N+](=O)[O-])s1 | 0.881 | 43.3*
COc1ccc(/C(N)=N\OC(=O)c2ccco2)cc1 | 0.971 | 5.1
N#CC1=C(N)C(C#N)(C#N)C(c2ccc(Cl)cc2Cl)C2CCCC=C12 (configuration not stated) | 1.23* | 0.3
CCOC(=O)Cc1cc(-c2ccc([N+](=O)[O-])cc2)nc2ccc3ccccc3c12 | 1.04 | -1.8
O=C(NCCCN1CCOCC1)c1cccc(Cl)c1 | 0.748* | 9.6
CCCCNC(=O)C(CCC(=O)OCc1ccccc1)NC(=O)Cc1ccccc1 (configuration not stated) | 0.946 | -16.9
O=C(Nc1ccc2nn(-c3ccc(F)cc3)nc2c1)c1ccncc1 | 0.996 | -14.1
SMILES | Cy5 interf NS3h | NS3h inh CB
CCOC(=O)C1=C(C)N=c2s/c(=C\c3ccc(N(C)C)o3)c(=O)n2C1c1ccc(OCC)cc1 (configuration not stated) | 0.799* | 0.7
O=C(Nc1ccc(Cl)c(Cl)c1)Nc1nnc(-c2ccccc2)s1 | 1.07 | 9.9
Cc1ccc(C)c(NC(=O)c2ccc([N+](=O)[O-])cc2)c1 | 0.688* | 7.7
CC(=O)OCCCN1C(=O)c2ccc(S(=O)(=O)c3ccc4c(c3)C(=O)N(CCCOC(C)=O)C4=O)cc2C1=O | 1.03 | 2.8
COc1ccccc1N1CCN(C(=O)c2c(Cl)cccc2Cl)CC1 | 1.03 | 1.8
CCC1=NN(C(=O)c2ccncc2)C(O)(c2ccc(Br)cc2)C1 (configuration not stated) | 0.986 | -3.5
O=C(Nc1ccc(-c2nc3ccccc3o2)c(O)c1)c1ccc(-c2cccc(Cl)c2)o1 | 1.18 | -38.4
O=C(NC(=C(Cl)Cl)S(=O)(=O)c1ccc(Cl)cc1)c1ccccc1 | 0.788* | 1.7
O=C(Nc1ccc(-c2nc3ccccc3c(=O)o2)cc1)c1ccccc1F | 0.885 | -1.6
CCOC(=O)Nc1n[nH]c(NC(=O)OCC)c1[N+](=O)[O-] | 0.661* | 11.5
COc1ccc(C2NC(c3ccc(OC)cc3)C(c3ccccc3)C(=O)C2c2ccccc2)cc1 (configuration not stated) | 0.716* | 18.0
CC(=O)NS(=O)(=O)c1ccc(NS(=O)(=O)c2ccc(C)cc2)cc1 | 0.983 | -0.6
